Screening data deposited in PubChem BioAssay by University of Kansas High Throughput Screening Laboratory.
mHTT CaM bind: mutant huntingtin-calmodulin interaction inhibitors – biochemical, AlphaScreen, primary screen; AlphaScreen His-mHTT/GST-CaM binding, luminescence; inhibition, % at 15 µM; actives 3.6% (n = 190,000); AID 1671202, 2021;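 further: 0% = both proteins with DMSO and 100% = one protein alone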
Target sequence (P42858 whole entry, looked up, stated change not applied): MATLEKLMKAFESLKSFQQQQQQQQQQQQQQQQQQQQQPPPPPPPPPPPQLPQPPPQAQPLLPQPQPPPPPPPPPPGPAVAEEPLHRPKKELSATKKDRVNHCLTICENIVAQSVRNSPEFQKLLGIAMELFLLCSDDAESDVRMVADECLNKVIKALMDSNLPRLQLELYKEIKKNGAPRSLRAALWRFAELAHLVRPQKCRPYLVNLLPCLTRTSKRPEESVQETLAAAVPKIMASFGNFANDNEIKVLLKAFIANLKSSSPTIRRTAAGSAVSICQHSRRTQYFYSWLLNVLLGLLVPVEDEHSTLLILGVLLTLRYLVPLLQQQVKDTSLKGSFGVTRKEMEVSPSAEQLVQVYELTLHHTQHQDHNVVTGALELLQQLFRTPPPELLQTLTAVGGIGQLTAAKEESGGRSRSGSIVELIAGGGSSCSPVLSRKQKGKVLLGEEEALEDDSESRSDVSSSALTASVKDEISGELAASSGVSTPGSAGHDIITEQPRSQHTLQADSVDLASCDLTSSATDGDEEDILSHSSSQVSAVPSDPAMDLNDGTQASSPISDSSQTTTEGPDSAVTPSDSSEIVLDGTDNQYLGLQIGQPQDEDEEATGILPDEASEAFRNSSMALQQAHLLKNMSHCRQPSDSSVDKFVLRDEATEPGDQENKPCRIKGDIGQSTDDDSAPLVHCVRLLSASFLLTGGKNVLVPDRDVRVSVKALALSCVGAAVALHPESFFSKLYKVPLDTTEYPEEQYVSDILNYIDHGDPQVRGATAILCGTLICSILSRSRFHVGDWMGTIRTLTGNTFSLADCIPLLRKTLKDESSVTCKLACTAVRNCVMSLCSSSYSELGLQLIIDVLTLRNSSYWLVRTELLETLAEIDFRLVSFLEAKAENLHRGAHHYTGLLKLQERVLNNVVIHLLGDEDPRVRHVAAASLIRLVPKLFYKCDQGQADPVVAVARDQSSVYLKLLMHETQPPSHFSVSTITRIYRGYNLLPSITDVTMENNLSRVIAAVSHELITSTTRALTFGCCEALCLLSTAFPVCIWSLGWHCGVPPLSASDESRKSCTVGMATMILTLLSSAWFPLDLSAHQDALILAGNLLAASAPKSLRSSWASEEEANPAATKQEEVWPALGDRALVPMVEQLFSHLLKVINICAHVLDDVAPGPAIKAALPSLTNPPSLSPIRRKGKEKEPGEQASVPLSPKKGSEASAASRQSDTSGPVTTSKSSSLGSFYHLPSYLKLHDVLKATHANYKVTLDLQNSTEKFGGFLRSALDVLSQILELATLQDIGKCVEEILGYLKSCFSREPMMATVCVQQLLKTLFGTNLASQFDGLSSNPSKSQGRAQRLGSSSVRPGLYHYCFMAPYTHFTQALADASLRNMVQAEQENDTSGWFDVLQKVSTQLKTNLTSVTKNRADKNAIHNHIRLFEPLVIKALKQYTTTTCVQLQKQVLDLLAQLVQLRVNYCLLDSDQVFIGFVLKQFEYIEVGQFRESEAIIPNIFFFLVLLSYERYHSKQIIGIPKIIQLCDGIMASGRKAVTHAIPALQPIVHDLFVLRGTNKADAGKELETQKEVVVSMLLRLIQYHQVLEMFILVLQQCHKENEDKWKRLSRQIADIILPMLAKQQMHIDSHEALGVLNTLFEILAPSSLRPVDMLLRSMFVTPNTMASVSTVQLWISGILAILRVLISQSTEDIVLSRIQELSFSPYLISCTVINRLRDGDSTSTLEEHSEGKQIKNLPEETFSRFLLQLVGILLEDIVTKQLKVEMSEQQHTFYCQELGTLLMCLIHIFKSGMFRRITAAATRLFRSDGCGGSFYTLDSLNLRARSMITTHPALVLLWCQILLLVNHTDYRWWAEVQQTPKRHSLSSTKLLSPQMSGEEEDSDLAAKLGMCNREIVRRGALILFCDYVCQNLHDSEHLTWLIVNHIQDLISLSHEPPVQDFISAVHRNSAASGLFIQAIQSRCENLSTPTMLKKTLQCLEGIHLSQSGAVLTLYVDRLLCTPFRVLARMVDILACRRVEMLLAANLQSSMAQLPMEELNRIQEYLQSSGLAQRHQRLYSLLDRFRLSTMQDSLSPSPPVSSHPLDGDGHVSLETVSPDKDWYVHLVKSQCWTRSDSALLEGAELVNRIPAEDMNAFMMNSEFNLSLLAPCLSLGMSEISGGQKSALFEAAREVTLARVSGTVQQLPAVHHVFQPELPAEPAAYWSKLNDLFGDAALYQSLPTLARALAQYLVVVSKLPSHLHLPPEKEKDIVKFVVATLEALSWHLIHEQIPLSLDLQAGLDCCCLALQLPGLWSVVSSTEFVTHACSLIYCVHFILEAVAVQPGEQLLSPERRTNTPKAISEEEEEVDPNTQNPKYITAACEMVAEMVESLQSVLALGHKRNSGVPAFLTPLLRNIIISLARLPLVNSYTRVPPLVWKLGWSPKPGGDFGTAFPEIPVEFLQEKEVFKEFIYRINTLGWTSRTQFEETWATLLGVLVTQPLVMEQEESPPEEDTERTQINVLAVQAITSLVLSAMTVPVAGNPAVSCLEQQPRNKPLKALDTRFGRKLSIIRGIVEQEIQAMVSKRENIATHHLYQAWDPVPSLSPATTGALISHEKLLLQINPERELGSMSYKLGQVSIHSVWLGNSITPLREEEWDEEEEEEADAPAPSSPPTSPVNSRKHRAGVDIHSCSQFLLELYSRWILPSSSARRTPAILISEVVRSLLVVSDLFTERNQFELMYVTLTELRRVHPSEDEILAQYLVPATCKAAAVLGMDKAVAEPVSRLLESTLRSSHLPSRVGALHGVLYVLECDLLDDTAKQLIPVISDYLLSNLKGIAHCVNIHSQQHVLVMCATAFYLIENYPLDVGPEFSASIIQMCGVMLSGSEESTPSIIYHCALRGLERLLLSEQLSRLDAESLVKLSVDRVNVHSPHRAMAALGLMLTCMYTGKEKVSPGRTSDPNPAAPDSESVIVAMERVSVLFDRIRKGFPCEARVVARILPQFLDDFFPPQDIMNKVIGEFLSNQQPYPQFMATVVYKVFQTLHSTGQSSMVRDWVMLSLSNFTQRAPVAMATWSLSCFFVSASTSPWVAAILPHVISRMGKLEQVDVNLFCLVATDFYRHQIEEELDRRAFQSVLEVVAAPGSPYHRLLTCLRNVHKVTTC
Pf apPOL inh: Pf-apPOL inhibitors, biochemical, fluorescence | Plasmodium falciparum apicoplast DNA polymerase (apPOL) | Recombinant Pf-apPOL, molecular beacon fluorescence, 1.5 h | inhibition, % at 10 µM | actives 0.25% (n = 210,000) | AID 1794808, 2022
* = called active by the depositor; i = inactive; . = not tested or not shown; ! = not active in a repeat. Only a selection was taken, and hits are over-represented in it overall. No stated cut-off is given here; in the data, active means inhibition above about 50%; inactive means the rest.

SMILES | mHTT CaM bind | Pf apPOL inh
COc1ccc(C2CCN(C(=O)c3cccnc3)CC2)cc1 | -2 | 0
Cn1c(NN)nc2sc3c(c2c1=O)CC(C)(C)OC3 | 36 | -4
O=[N+]([O-])C(=C1SCCS1)C(=C(Cl)Cl)N1CCCCC1 | 70* | 3
CCOC(=O)CC1(NC(=O)N2CCC(c3nc4cccnc4n3C)C2)CCCCC1 (stereo unspecified) | -2 | -3
COc1ccc(-c2noc(-c3ccc(NCc4ccccc4)nc3)n2)cc1 | -3 | 4
COc1ccc(C2CC(c3c(-c4ccccc4)c4cc(Br)ccc4[nH]c3=O)=NO2)cc1 (stereo unspecified) | 15 | 6
CC1CCN(S(=O)(=O)c2ccc3nc(-c4ccccc4)[nH]c3c2)CC1 | 9 | -6
CC(C)c1cc(C2CCCN2C(=O)c2cc(-c3ccc(F)cc3)on2)on1 (stereo unspecified) | -5 | 3
Cc1ccccc1NC(=O)N1CCCC1C(=O)N(C)C (stereo unspecified) | -3 | 0
COc1nn(C)cc1C(=O)Nc1nnc(C2CC(=O)N(c3ccccc3)C2)o1 (stereo unspecified) | 54* | -2
O=C(NCc1ccc(F)cc1)C1CC(=O)N(Cc2ccc(F)cc2)C1 (stereo unspecified) | 0 | -4
O=C(Cc1nc(O)cs1)c1ccccc1 | -2 | -7
Cc1cc(C)cc(-n2cc(-c3ccc4c(c3)OCO4)[nH]c2=O)c1 | 39 | 11
CC(C)c1ccc(S(=O)(=O)N2CCc3nc[nH]c3C2)cc1 | 7 | -4
O=C(NCc1ccc(F)cc1)c1cncc(-c2ccccc2Cl)c1 | 0 | -5
COc1cc(C(C[N+](=O)[O-])c2c(C)[nH]c3ccccc23)cc(OC)c1OC (stereo unspecified) | 42 | 7
CC(=NCCO)C1=C(O)c2ccccc2C1=O | -5 | 2
Cc1ccccc1-c1ccc(CN2C(C)C(=O)N(Cc3cn(Cc4ccco4)nn3)CCS2(=O)=O)cc1 (stereo unspecified) | 92* | -2
C#CCOCC1CCN(S(=O)(=O)c2ccccc2)CC1 | -15 | -9
CC1CN(C(=O)Nc2ccccc2Cl)c2ccccc2O1 (stereo unspecified) | -40 | -7
COc1ccc(C(=O)NC(c2ccc(OC)c(OC)c2)c2cc(Cl)c3cccnc3c2O)cc1 (stereo unspecified) | 72* | 2
Cc1ccc(C)c(S(=O)(=O)N2CCc3c(c(COCc4cccc(F)c4)nn3C)C2)c1 | 33 | -5
CC(C)C1C(=O)N(Cc2cn(CCC3OCCO3)nn2)CCS(=O)(=O)N1Cc1ccc(-c2cccc(CO)c2)cc1 (stereo unspecified) | 45 | -5
Cc1ccc(NC(=O)N2CCCC(CCC(=O)N3CCC(Cc4ccccc4)CC3)C2)cc1 (stereo unspecified) | 54* | -8
Cn1cccc1C(=O)N1CCc2c(nc3cc(-c4ccccc4)[nH]n3c2=O)C1 | 6 | 5
SMILES | mHTT CaM bind | Pf apPOL inh
CC1CC(C)CN(C(=O)c2ccc(SCc3cccnc3)c([N+](=O)[O-])c2)C1 (stereo unspecified) | 8 | 0
O=C(c1cccn2c(=O)c3cc(Cl)ccc3nc12)N1CCN(c2ccc(Cl)cc2)CC1 | -422 | 2
O=c1oc2cc(Br)c(O)c(Br)c2s1 | 100* | 1
COc1ccccc1/C=C/CN1CCN(c2ccccc2)CC1 | 32 | -4
CCCNC(=O)c1ccc2c(c1)ncn2-c1ccc(C)c(Cl)c1 | 52* | 28
O=C(Nc1cnc(N2CCCCC2)nc1)c1ccccc1Br | 4 | 0
CN1CCN(C(=O)C23CC4CCC(CC(C4)C2)C3)CC1 | -6 | 1
COc1ccc(C2=NN(C(=O)CN3CCOCC3)C(c3ccc(C)cc3C)C2)cc1 (stereo unspecified) | 50 | -4
Cc1ccc(NC(=O)CN(C)S(=O)(=O)c2ccc3[nH]c4c(c3c2)CCCC4)nc1 | 43 | -2
CCc1cccc(NC(=O)C2CC(=O)N(c3cccc(NC(C)=O)c3)C2)c1 (stereo unspecified) | 2 | -1
COC(=O)N1CCc2ccc(Br)cc2C1C(=O)NCc1ccc2c(c1)OCO2 (stereo unspecified) | 1 | -4
N#CCSc1nc(-c2ccccc2)c(-c2ccccc2)o1 | -26 | 92*!
O=C1c2ccccc2C(=O)c2c1oc1c3c(ccc21)OCN(Cc1ccccn1)C3 | 100* | -6
COc1nn(C)cc1C(=O)Nc1nnc(COc2ccccc2)o1 | 66* | -7
O=c1[nH]c2ccccc2n1CCCSc1nccc2ccccc12 | 100* | -8
O=c1oc2ccccc2nc1C=C(O)c1ccc(Cl)cc1 | 6 | -1
CCOC(=O)c1cccc(NS(=O)(=O)c2ccc3[nH]c4c(c3c2)CCCC4)c1 | 95* | -3
COc1ccc(NCC(O)Cn2c(C)c(C)c3ccccc32)cc1 (stereo unspecified) | 57* | 2
Cc1ccc(N(C(=O)c2ccc(C(C)(C)C)cc2)C2C=CS(=O)(=O)C2)cc1 (stereo unspecified) | 20 | 80*
COc1ccc(-c2csc(Nc3ccc(Cl)cc3)n2)cc1F | 95* | 5
CCN1c2cc(C)ccc2-n2cccc2C12CCN(C(=O)Nc1ccccc1C)CC2 | 28 | 2
Cc1ccc(N=C2SC(CC(=O)Nc3ccc(C(=O)O)cc3)C(=O)N2C)cc1 (stereo unspecified) | 0 | -5
COCCCNC(=O)C1CCN(Cc2cc3ccccc3n2Cc2ccc(F)cc2)CC1 | 53* | 3
COc1cc(/C=C2\C(=O)NN(c3ccc(C)c(C)c3)C2=O)cc(Cl)c1OC | 58* | -6
CCc1ccc2nc(C)cc(C(N)=O)c2c1 | -4 | -1
SMILES | mHTT CaM bind | Pf apPOL inh
CN(C)c1ccc(C(=O)N2CCCC(c3ccnc(Nc4ccccc4F)n3)C2)cc1 (stereo unspecified) | 60* | -3
COc1ccc(C2=N/C(=C\c3ccc([N+](=O)[O-])cc3)C(=O)O2)c(Cl)c1 | -4 | 0
O=C(CCS(=O)(=O)c1ccc(Cl)cc1)Nc1nnc(Cc2ccc3c(c2)OCO3)o1 | 4 | 8
CSc1ccccc1C(=O)N1CCC(Cn2nc(C)cc2C)CC1 | -10 | -9
COc1ccc(CCNC(=O)Cn2c(=O)c3ccccc3n(C)c2=O)cc1OC | -1 | 2
Cc1ccc([N+](=O)[O-])cc1N=Cc1cccc([N+](=O)[O-])c1 | -4 | -6
COc1ccc(OC)c(NC(=O)c2c(NCc3ccncc3)sc3c2CCCC3)c1 | 70* | -17
Cc1c(C(=O)NCc2cccnc2)oc2ccc(S(=O)(=O)N3CCOCC3)cc12 | 4 | 12
CCn1cc(C2=CCN(C(=O)Nc3ccc4c(c3)OCCO4)CC2)c2cccnc21 | 34 | -4
COc1ccc(C2=NN3C(C2)c2cc(OC)ccc2OC32CCCCC2)cc1 (stereo unspecified) | 60* | -17
O=C(c1ccnc(N2CCNC(c3ccccc3)C2)c1)N1CCCN(c2ncccn2)CC1 (stereo unspecified) | -2 | 1
COc1ccc(N2CCN(c3ncc4c(n3)CCN(Cc3ccccc3C)C4)CC2)cc1 | 10 | -2
Cc1cccc(OCC(=O)Nc2ccc(-c3nc4ncccc4o3)cc2)c1C | 75* | 0
N/C(=N\OC(=O)Oc1ccccc1)c1ccncc1 | i | -9
O=C(O)CC(CC(=O)Nc1ccc(C(=O)O)cc1)c1ccccc1 (stereo unspecified) | -5 | 94*
Cc1cc(C)c(NC(=O)CN(C)S(=O)(=O)c2ccc3[nH]c4c(c3c2)CCCC4)c(C)c1 | 38 | -4
O=C(NC1CC1)C1CCN(S(=O)(=O)c2ccc3[nH]c4c(c3c2)CCCCC4)CC1 | 24 | -4
COc1ccc2nc(-c3ccco3)c(-c3ccco3)nc2c1 | 99* | 0
COc1ccc(C2Oc3ccc(Cl)cc3C3CC(c4ccco4)=NN32)cc1OC (stereo unspecified) | 60* | -20
